Inconclusive results are not listed. The source made the active and inactive calls. Calls come from the whole dose curve; as a rule, active = well fitted inhibition curve with a large enough effect; inconclusive = small, poorly fitted or top-dose-only effect; inactive = flat fitted curve, though single readings scatter.
Experiments:
CRL-7250 = normal cell line; experiment: Cytotoxic Profiling of Annotated Libraries Using Quantitative High-Throughput Screening (AID 1296008); settings: Five cell lines viability, CellTiter-Glo ATP luminescence, 48-72 h; max response: hits give low values; for max response: % is set by controls: 0 for no effect and ±100 for the full control effect
Summary of the method: (§1)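 Cells exposed to compounds for 48 or 72 hr at 37 degrees Celsius. Viability read as ATP-coupled luminescence with CellTiter-Glo after 10 min at room temperature.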

HaCat [1] = experiment: as above; settings: Five cell lines viability, CellTiter-Glo ATP luminescence, 48-72 h; max response: hits give low values
Summary of the method: as §1

KB-3-1 = experiment: as above; settings: Five cell lines viability, CellTiter-Glo ATP luminescence, 48-72 h; max response: hits give low values
Summary of the method: as §1

NIH3T3 = experiment: as above; settings: Five cell lines viability, CellTiter-Glo ATP luminescence, 48-72 h; max response: hits give low values
Summary of the method: as §1

HACAT [2] = experiment: qHTS assay to identify novel small-molecules to repurpose for Merkel cell carcinoma treatment (AID 1296009); settings: MCC and control cell lines, CellTiter-Glo viability, 72 h; at 44.8 µM (top of the series) unless noted
Summary of the method: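 Cells were treated for 72 hr at 37 degree celsius with compounds in 8- or 11-point dose response. Viability was read by CellTiter-Glo luminescence, normalized to no-cell (cytotoxicity) and DMSO controls.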

Measured: max response
Note: nearly all actives have a fitted effect of over 60% in size.

CC(C)(O)c1ccc2c(c1)ncn2-c1cccc(-c2ccccc2C#N)c1
inactive: CRL-7250 | HaCat [1] | KB-3-1 -0.453% | NIH3T3 | HACAT [2]

C/C=C/C=C/C(=O)O[C@@H]1C=C2COC(=O)[C@]2(O)[C@@]2(C)CCCC(C)(C)[C@H]12
inactive: CRL-7250 -1.83% | HaCat [1] | KB-3-1 0.722% | NIH3T3 | HACAT [2]

CC1=C(C(=O)Nc2cc(Cl)ccc2Cl)C(c2ccco2)C2=C(CCCC2=O)N1 (stereo not given)
inactive: CRL-7250 -1.05% | HaCat [1] | KB-3-1 7.23% | NIH3T3 -25.9% | HACAT [2]

CC(=O)NC[C@H]1CN(c2ccc(N3CCSCC3)c(F)c2)C(=O)O1
inactive: CRL-7250 3.86% | HaCat [1] | KB-3-1 -11.9% | NIH3T3 | HACAT [2]

O=C(Nc1ccn(Cc2ccc(O)cc2C(F)(F)F)n1)c1c(F)cccc1F
inactive: CRL-7250 -7.76% | HaCat [1] | KB-3-1 -23.9% | NIH3T3 | HACAT [2]

O=C(NC[C@H]1CN(c2ccc(N3CCOCC3=O)cc2)C(=O)O1)c1ccc(Cl)s1
inactive: CRL-7250 0.206% | HaCat [1] | KB-3-1 -11.5% | NIH3T3 -0.938% | HACAT [2]

CNCCN1CCC(c2cc(CN(C)C(=O)c3cccc(Oc4ccccc4)c3)ccn2)CC1
inactive: CRL-7250 1.09% | HaCat [1] | KB-3-1 8.17% | NIH3T3 1.12% | HACAT [2] inactive [at 17.4 µM]

C[C@@H](NC(=O)c1ccc(C#Cc2cccc(F)c2)cn1)C(C)(C)O
inactive: CRL-7250 -12.8% | HaCat [1] | KB-3-1 7% | NIH3T3 2.74% | HACAT [2]

Reference: PubChem BioAssay (NCATS)
